Legend:
PEG-3 [1] = target: PEG-3 (UniProt Q6IN02); experiment: inhibition of PEG-3 promoter-driven reporter – cell-based, HeLa, luciferase, CREF/GAPDH counter-screen panel, dose response (AID 624167); conditions: CREF/GAPDH counter-screens; HeLa PEG-Prom luciferase reporter, overnight, run 1, dose range 1, at 100 µM (top of the series) unless noted
PEG-3 [2] = target: PEG-3 (UniProt Q6IN02); experiment: as above; conditions: CREF/GAPDH counter-screens; HeLa PEG-Prom luciferase reporter, overnight, run 2, dose range 1, at 100 µM (top of the series) unless noted

PEG-3, sequence (Q6IN02 whole entry, looked up): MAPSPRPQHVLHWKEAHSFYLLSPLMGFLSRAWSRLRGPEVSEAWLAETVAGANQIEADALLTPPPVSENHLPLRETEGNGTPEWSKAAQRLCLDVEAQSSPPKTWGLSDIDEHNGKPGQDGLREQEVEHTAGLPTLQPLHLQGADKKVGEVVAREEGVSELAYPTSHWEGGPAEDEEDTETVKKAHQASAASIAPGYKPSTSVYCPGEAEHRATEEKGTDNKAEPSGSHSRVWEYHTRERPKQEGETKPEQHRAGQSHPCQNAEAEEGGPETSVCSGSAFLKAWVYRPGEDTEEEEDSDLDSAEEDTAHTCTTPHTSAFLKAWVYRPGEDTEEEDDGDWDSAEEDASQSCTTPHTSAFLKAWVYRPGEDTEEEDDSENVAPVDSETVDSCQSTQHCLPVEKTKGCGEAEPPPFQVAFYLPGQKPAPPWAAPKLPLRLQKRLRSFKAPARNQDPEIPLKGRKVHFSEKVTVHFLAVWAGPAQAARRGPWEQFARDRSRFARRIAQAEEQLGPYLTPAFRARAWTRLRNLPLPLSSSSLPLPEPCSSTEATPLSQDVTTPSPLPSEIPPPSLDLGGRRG

| SMILES | inhibition (PEG-3 [1]) [%] | inhibition (PEG-3 [2]) |
| --- | --- | --- |
| c1ccc(CN=C(NCc2ccccc2)NCc2ccccc2)cc1 | 99.7 | 102% |
| Oc1[nH]c2ccc(Br)cc2c1N=NC(=S)Nc1ccc(F)cc1 | 89.9 | 100% |
| CC1=NN(c2cccc(C(=O)O)c2)C(=O)/C1=C\C=C/c1ccccc1 | 86.8 | 99.5% [run 2, dose range 1, at 50 µM] |
| Cc1cc(-n2c(SCC(=O)Nc3ccc(F)c(F)c3)nc3n[nH]c(C)c3c2=N)ccc1Cl | 100 | 95.3% |
| COc1cccc(CN(C)C(=O)c2cc(-c3cccs3)nc3ccccc23)c1 | 84 | 101% |
| CC1(C)CC(NC(=O)c2sc3cc(Cl)ccc3c2Cl)CC(C)(C)N1 | 99.4 | 101% |
| COc1cc(N=Nc2c(O)c3ccccc3[nH]c2=O)c(OC)cc1N=Nc1ccccc1 | -11.2 | -33.1% |
| O=C(Nc1ccc(CN2CCCCC2)cc1)Nc1ccc(Br)cc1Cl | 99 | 101% |
| CCOC(=O)c1sc2nc(CSc3ccccc3)nc(N3CCCN(C)CC3)c2c1C | 101 | 99% |
| CN1Cc2c(N3CCOCC3)nc3sc(C(=O)c4ccc(Br)cc4)c(N)c3c2CC1(C)C | 99 | 101% |
| O=C1c2ccccc2C(=O)C12OC2c1ccc(Cl)cc1Cl (configuration not stated) | 99 | 102% |
| Cc1ccc(-c2nnc(N3CCN(c4ccccn4)CC3)c3ccccc23)cc1 | 98 | 101% |
| c1cncc(-c2nc(NCC3COc4ccccc4O3)c3ccccc3n2)c1 (configuration not stated) | 101 | 99.8% |
| Cc1c(C#N)c(N)nc2c3c(sc12)NC(=O)CC3c1ccc(Cl)cc1 (configuration not stated) | 98.7 | 100% |
| CC(C)n1nc(C(=O)Oc2cc(Cl)ccc2Cl)c2ccccc2c1=O | 98.6 | 97.5% |
| CCN(CC)CCNC(=O)c1ccc(NC(=O)c2cccc(S(=O)(=O)N(C)C3CCCCC3)c2)cc1 | 100 | 102% |
| Cc1ccc(C2(CCNCc3ccc(N(C)C)cc3)CCOC(C(C)C)C2)cc1 (configuration not stated) | 99.6 | 101% |
| OC1(c2ccc(Cl)c(Cl)c2)C[n+]2ccccc2N1Cc1ccccc1 (configuration not stated) | 95 | 101% |
| CCC(C)Sc1ccc(-c2nc3ccccn3c2NCc2ccccc2)cc1OC (configuration not stated) | 102 | 89.4% |
| O=C(CCCN1C(=O)/C(=C/c2ccccc2Cl)SC1=S)NNC(=O)c1ccccc1Cl | 100 | 101% |
| O=C1NC(Cc2ccc(O)cc2)c2nc3ccc(F)cc3c(=O)n2-c2cc3ccccc3cc21 (configuration not stated) | 100 | 95.8% |
| COc1ccc(-c2sc3ccccc3c2-c2ccc(OCCN3CCCCC3)cc2)cc1 | 99.5 | 100% |

| SMILES | inhibition (PEG-3 [1]) [%] | inhibition (PEG-3 [2]) |
| --- | --- | --- |
| COc1ccc(C(=O)Nc2cccc(C(=O)N/N=C/c3ccc(OC)cc3OC)c2)cc1 | 84.1 | 93.1% |
| CCN1C/C(=C/c2ccc(N3CCOCC3)cc2)C(=O)/C(=C/c2ccc(N3CCOCC3)cc2)C1 | 94.6 | 96.4% |
| COC(=O)C1=C(C)N(Cc2ccccc2)C(=NCc2cccc(Cl)c2)N[C@H]1c1ccccc1 | 102 | 101% |
| CCN(CC)CCN1CCN(c2cncc(-c3ccc4ccccc4c3)n2)CC1 | 98.9 | 102% |
| CC1CCCCN1C(=O)c1cccc(NC2=C(Cl)C(=O)N(Cc3ccccc3)C2=O)c1 (configuration not stated) | 101 | 101% |
| CCC1(c2ccccc2)NC(=O)N(CC(=O)Nc2cc(S(=O)(=O)N3CCCCCC3)ccc2OC)C1=O (configuration not stated) | 65.1 | 61% |
| Cc1cccc(N=C2Sc3nc4c(C)c(C)ccc4cc3CN2CCN2CCOCC2)c1 | 85.6 | 93.7% |
| COc1ccc(C23CC4CC(CC(C4)C2)C3)cc1C(=O)NCCN(C)C | 101 | 102% |
| CC(=O)c1ccc(Nc2nc(C(N)Cc3ccc(Cl)cc3)cs2)cc1 (configuration not stated) | 99.5 | 98.2% |
| Cc1nn(-c2ccccc2)c2c1C(c1ccc([N+](=O)[O-])cc1)N1C(=N2)C(=O)Nc2ccccc21 (configuration not stated) | 10.2 | 2.44% |
| COc1ccc(C2c3c(ncn(CCCN4CCOCC4)c3=N)Oc3ccc4ccccc4c32)cc1OC (configuration not stated) | 102 | 100% |
| CCCCCCOc1ccc(/C(C)=N/NC2=NCCN2)cc1 | 101 | 101% |
| CC(=O)N1CCN(c2cc(-c3ccccc3)nc3cc(-c4cccc(Cl)c4)nn23)CC1 | 101 | 95.5% |
| O=C1C(Cl)=C(Nc2ccc(O)cc2)C(=O)c2ccccc21 | 102 | 101% |
| CN(C)CCNc1ncnc2c1sc1nc(N3CCOCC3)c3c(c12)CC(C)(C)SC3 | 98 | 101% |
| CCCN(CC(=O)Nc1cc(Cl)cc(Cl)c1)CC(=O)Nc1ccc(F)c(F)c1F | 101 | 99% |
| CCOC(=O)c1cccc(Nc2nc(-c3cccnc3)nc3ccccc23)c1 | 98.9 | 101% |
| CN(CC(=O)Nc1ccc(Cl)c(C(F)(F)F)c1)C(=O)c1cc(-c2ccncc2)nc2ccccc12 | 102 | 98.9% |
| O=C(/C=C/c1cc(Br)ccc1O)c1ccco1 | 102 | 101% |
| O=[N+]([O-])c1cc(Cl)cc(/C=N\Nc2ccccn2)c1O | 28.9 | 40.5% |
| COc1cccc(/C=N/NC(=O)c2c(-c3ccccc3)noc2C)c1O | 33.5 | 54.6% |
| COc1ccc(-c2cc(-c3ccc(F)cc3)nc(N3CCN(C)CC3)n2)cc1 | 25.8 | 101% |

| SMILES | inhibition (PEG-3 [1]) [%] | inhibition (PEG-3 [2]) |
| --- | --- | --- |
| O=c1c2c3c(sc2nc(N2CCNCC2)n1CCc1ccccc1)CCCCC3 | 102 | 101% |
| CSc1ccc(CN(C)C(=O)C(Cc2ccccc2)NC(=O)c2ccccc2)cc1 (configuration not stated) | 101 | 96.7% |
| CCOC(=O)c1c(NC(C)=O)sc2c(OCC(O)CN(CC)CC)c(Br)ccc12 (configuration not stated) | 102 | 98.6% |
| CN(C)C=NC(=O)c1[nH]c2ccc(Cl)cc2c1-c1ccccc1 | 98.6 | 96.5% |
| COc1cc2ccccc2cc1C(=O)N(CCN(C)C)c1nc2c(OC)ccc(OC)c2s1 | 98.2 | 101% |
| COc1ccc(CNC(=O)Nc2nc(C(N)Cc3ccc(F)cc3)cs2)cc1 (configuration not stated) | 102 | 101% |
| O=C(C(=O)N(Cc1ccccc1)Cc1ccccc1)c1c(-c2ccccc2)[nH]c2ccccc12 | 20.8 | 46.6% |
| O=S(=O)(Nc1cccc2ncccc12)c1cccs1 | 94.5 | 96.5% |
| CC(=O)Nc1ccc(S(=O)(=O)N(Cc2ccco2)Cc2cc3ccccc3[nH]c2=O)cc1 | 91.7 | 71.7% |
| CC(C)CC1C(=O)N(Cc2cn(CCC3OCCO3)nn2)CCS(=O)(=O)N1Cc1ccc(-c2ccc(F)cc2)cc1 (configuration not stated) | 98.1 | 93.8% |
| CC(C)(C)c1ccc(CN2N=Nc3ccccc3S2(=O)=O)cc1 | 98.8 | 100% |
| O=C(c1ccoc1)N1CCN(c2cc(-c3ccccc3)nc3cc(-c4ccccc4)nn23)CC1 | 58.2 | 66% |
| COc1ccccc1CN(C)C(=O)c1cc(-c2cccs2)nc2ccccc12 | 99 | 98.8% |
| CC(=O)c1cccc(-c2csc3ncnc(Sc4nnnn4C)c23)c1 | 99.4 | 100% |
| Cc1ccc(C(=O)N2CCN(c3ccc([N+](=O)[O-])c(NCc4cccnc4)c3)CC2)cc1 | 48.8 | 47.4% |
| NC(=O)c1nsc(C(=O)N(c2ccccc2F)C(C(=O)NCc2ccccc2)c2ccc(O)cc2)c1N (configuration not stated) | 98.6 | 99.3% |
| CCc1ccc(NC(=O)CSc2nc3ccccc3c(=O)n2CCCN2CCC(C)CC2)cc1 | 99.2 | 101% |
| Cc1ccc2[nH]c3c(c2c1)CCCC3NC(=O)CCl (configuration not stated) | 97 | 96.5% |
| Cc1nc(N2CCN(S(=O)(=O)c3ccccc3C#N)CC2)c2c(-c3ccccc3)csc2n1 | -7.38 | 5.99% |
| CC(=O)c1ccc(Nc2cc(C)nc3ccc(C)cc23)cc1 | 99.2 | 102% |
| Cc1cc(Cl)n2ncc(-c3ccccc3)c2n1 | 102 | 102% |
| CC(NS(=O)(=O)OCC(Cl)(Cl)Cl)c1ccc(C(C)(C)C)cc1 (configuration not stated) | 101 | 97.9% |

| SMILES | inhibition (PEG-3 [1]) [%] | inhibition (PEG-3 [2]) |
| --- | --- | --- |
| CCN1CCN(c2ncc(C(=O)Nc3cc(Cl)ccc3OC)c3ccccc23)CC1 | 100 | 98.7% |
| CCN(CC)CCn1c2ccccc2c2cnc(N)c(C#N)c21 | 101 | 102% |
| C[C@@H](C(=O)Nc1ccc2c(c1)OCCO2)n1c(=O)[nH]c2ccccc2c1=O | 53.8 | 39.3% |
| CCCCNc1nc(=S)n(-c2ccccc2)c(C)c1C(C)=O | 98 | 98.8% |
| CC(C)n1cc(CN2CCC(C(=O)Nc3cccc(-c4cccc(Cl)c4)c3)CC2)cn1 | 99.3 | 101% |
| CCCc1nc2oc3c(NCCCN(C)C)ncnc3c2c2c1CCCC2 | 102 | 101% |
| CN(C)S(=O)(=O)c1cccc(NC(=O)CSc2cccc3cccnc23)c1 | 99.3 | 101% |
| CC(=O)Nc1cccc(NC(=O)c2cc(-c3cccnc3)nc3ccc(Cl)cc23)c1 | 87.9 | 97.3% |
| COc1ccc2c(c1)[nH]c1c(=O)n(/N=C/C3C(C)C=C(C)CC3C)c(=O)[nH]c12 (configuration not stated) | -108 | -83.6% |
| CN(Cc1ccccc1)C(=O)c1ccc(Nc2nc(C(N)Cc3ccccc3)cs2)nc1 (configuration not stated) | 102 | 101% |
| CN(C)c1ccc(/C=N/NC(=O)c2nnn(-c3nonc3N)c2COc2ccc(F)cc2)cc1 | 2.41 | -13.2% |
| CCn1c2ccccc2c2cc(NC(=O)C(C)OC(=O)c3ccc(NC(=O)CC#N)cc3)ccc21 (configuration not stated) | 97.5 | 83.1% |
| O=C(Nc1ccc2oc(-c3ccncc3)nc2c1)c1ccc([N+](=O)[O-])o1 | 99 | 101% |
| CN(C)c1ccc(N=Nc2nc3ccccc3n2C)cc1 | 98.1 | 98.9% |
| COc1cccc(C(=O)c2sc(NC(C)C)nc2N)c1 | 93.5 | 95.7% |
| O=C(CCN1C(=O)/C(=C/c2cccs2)SC1=S)N1CCCCC1 | 96.2 | 94.3% |
| CN(C)S(=O)(=O)c1cccc(NC(=O)CSc2nc3c(cc2C#N)C(=O)CC(C)(C)C3)c1 | 63.2 | 60.6% |
| Cc1ccc(CC2(OCCN(C)C)CCC(C(C)(C)C)CC2)cc1 (configuration not stated) | 99.6 | 97.3% |
| O=C(Nc1ccccc1N1CCOCC1)c1cc(-c2ccncc2)nc2ccccc12 | 93.7 | 88% |
| COc1ccc(CN2CCN(C(=O)c3cc(-c4cccnc4)nc4ccc(Cl)cc34)CC2)c(OC)c1OC | 74.9 | 83% |
